Screen size: about 16,000 compounds; about 5,800 (36%) were called active. Another 23% or so got no clear call; they are omitted. The call rests on the fitted dose curve; in most records, active means well fitted curve in the direction sought with a large enough effect; inconclusive means small, poorly fitted or top-dose-only effect, or effect the other way; inactive means no such curve, though single readings can be large or run the other way. The list shows a part of the results.
Each compound was assayed against Cytochrome P450 2C19 (Homo sapiens) (UniProt P33261) (assay: Cytochrome panel assay with activity outcomes). Settings: recombinant CYP, pro-luciferin dealkylation, luminescence, p450-cyp2c19; series mostly up to 57.1 µM; activity, negative = inhibition: at the top concentration.
On the % scale 0 is the no-effect control and ±100 the full control effect.

Cytochrome P450 2C19 (Homo sapiens), sequence (P33261 whole entry, looked up): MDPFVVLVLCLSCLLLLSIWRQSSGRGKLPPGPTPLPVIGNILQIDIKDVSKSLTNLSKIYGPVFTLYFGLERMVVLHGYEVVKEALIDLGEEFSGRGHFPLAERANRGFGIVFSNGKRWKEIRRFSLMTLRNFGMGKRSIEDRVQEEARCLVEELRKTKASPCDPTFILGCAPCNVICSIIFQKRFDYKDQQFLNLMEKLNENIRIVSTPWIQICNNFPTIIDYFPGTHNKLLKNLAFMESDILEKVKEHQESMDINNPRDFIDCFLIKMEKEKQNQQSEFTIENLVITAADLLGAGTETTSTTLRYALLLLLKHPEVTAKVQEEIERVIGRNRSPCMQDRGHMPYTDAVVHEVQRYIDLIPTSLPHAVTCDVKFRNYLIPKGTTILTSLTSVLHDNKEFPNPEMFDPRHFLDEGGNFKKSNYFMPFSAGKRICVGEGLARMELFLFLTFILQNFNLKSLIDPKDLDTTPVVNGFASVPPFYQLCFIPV

SMILES | AC50 | activity, negative = inhibition
COc1cccc(Cn2c(=O)c(-c3ccc(Cl)cc3)nc3cnc(N4CCNCC4)nc32)c1 | 25.1 µM (active) | –
Cc1ccc(S(=O)(=O)c2nc(S(=O)(=O)c3ccc(C)cc3)c(NCc3ccco3)s2)cc1 | 8.91 µM (active) | –
N[C@H](C(=O)O)c1ccc(C(=O)O)cc1 | – | 53.2% (inactive)
CCOC(=O)c1c(C)c(C)n2c1NC(=O)C2 | – | 1.54% [at 11.4 µM] (inactive)
Cc1ccc(-n2nnnc2SCC(=O)NNC(=O)c2ccco2)c(C)c1 | – | -28.9% (inactive)
O=C(c1ccco1)N1CCC[C@@]2(CCN(c3ccncc3)C2)C1 | – | -25.6% (inactive)
CCCCCC(=O)Nc1cc2[nH]c(=O)cc(COC)c2cc1C | – | -5.35% (inactive)
O=C(NCc1n[nH]c(=S)n1-c1cccc(Cl)c1)c1ccc(S(=O)(=O)N2CCCC2)cc1 | – | -8.01% (inactive)
Cc1cccc(C(=O)NC2CCN(C(=S)NCc3ccco3)CC2)c1 | 28.2 µM (active) | –
COCCN(CCOC)S(=O)(=O)c1ccc(C(=O)Nc2nc(C)c(C(C)=O)s2)cc1 | – | -35.5% (inactive)
CCSc1ncnc2c1sc1nc(-c3ccco3)c3c(c12)CC(C)(C)OC3 | – | 6.2% (inactive)
CC(C)CC(=O)Nc1ccccc1-c1nnn(CC(=O)N2CCc3ccccc3C2)n1 | 14.1 µM (active) | –
CN1CCN(c2ncc3nc(CCc4ccccc4)c(=O)n(C)c3n2)CC1 | – | -32% (inactive)
Cc1ccc(N2CC(C(=O)Nc3cc(C)on3)CC2=O)cc1 (centres undefined) | 5.62 µM (active) | –
[N-]=[N+]=NC[C@@H]1O[C@@H](n2cnc3c(N)ncnc32)[C@@H]2O[C@@H]21 | – | 18.5% [at 11.4 µM] (inactive)
CCOc1c2ccc(C(=O)NC3CCCc4ccccc43)cc2nn1C (centres undefined) | – | -18.9% (inactive)
O=C(c1cnn(-c2ccccc2)c1)c1ccc2ccccc2c1O | 5.62 µM (active) | –

SMILES | AC50 | activity, negative = inhibition
C=CCN(CC=C)C(=S)Nc1ccccc1 | – | -48.7% (inactive)
CCN1C(=O)c2cccc3c(NC(=O)c4cccc(N5C(=O)CCC5=O)c4)ccc1c23 | – | -13.5% (inactive)
O=C1c2ccccc2C(=O)N1Cc1cc(-c2ccccc2Cl)no1 | 10 µM (active) | –
Cc1cc(Br)ccc1NCc1ccccn1 | 0.251 µM (active) | –
CCOC(=O)[C@@]12C[C@@H]1/C(=N/O)c1ccccc1O2 | – | -14.2% (inactive)
CCCCC(=O)NC(Nc1cc(C)ccn1)(C(=O)OCC)C(F)(F)F (centres undefined) | 1.41 µM (active) | –
COc1ccc(C2CC(=O)CC(=O)C2n2cncn2)cc1 (centres undefined) | – | -14.6% (inactive)
Cc1nonc1NC(=O)N1CCCC1 | – | 32.4% (inactive)
Cc1ccc(C(=O)N2CCN(c3cc(=O)[nH]nc3-c3ccccc3)CC2)cc1 | 20 µM (active) | –
CCN(CC)CCNC(=O)C(C)c1nn(C)c(=O)c2ccccc12 (centres undefined) | – | -28% (inactive)
O/N=C/c1cc(Cl)ccc1OCc1cccc2ccccc12 | 1.58 µM (active) | –
O=C(c1cnccn1)N1CCC[C@@]2(CCN(C(c3ccccc3)c3ccccc3)C2)C1 | – | -31.3% (inactive)
CCOCCCNC(=O)CCS(=O)(=O)Cc1ccc(C)cc1 | – | -54.9% (inactive)
COCCNc1nc(SCc2ccccc2)nc2sc3c(c12)CCC3 | 4.47 µM (active) | –
O=C1c2ccccc2NC(c2ccc(F)cc2)N1Cc1ccco1 (centres undefined) | 3.55 µM (active) | –
COc1ccc(-n2c(=O)c(-c3cccs3)nc3cnc(N4CCOCC4)nc32)cc1 | – | -30% (inactive)
CC1Cc2ccccc2N1C(=O)CSc1nnnn1C(C)C (centres undefined) | 4.47 µM (active) | –

From PubChem BioAssay AID1851 (National Center for Advancing Translational Sciences (NCATS), 2009)
